Source: PubChem (The Scripps Research Institute Molecular Screening Center)
In the library only some 3.4% were active in any assay of this set; here they are far more common.
sPLA2-III inh: Inhibits HGIII-sPLA2 liposome hydrolysis, primary screen; Q9NZ20; QFRET BODIPY PC-A2 liposome hydrolysis, fluorescence; inhibition, % at 12.2 µM; actives 0.56% (n = 370,000);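 active means inhibition above mean plus 3 SD of compounds lying within the high and low control bounds, cut at about 19% in these data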;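 further: 0% = median of test compound wells and 100% = no enzyme DMSO wells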
PLCb3 inh: blocks human PLC-beta3 enzyme activity; inhibition, % at 12.2 µM; actives 0.18% (n = 370,000); AID 720704; Q01970; Purified PLC-beta3, fluorogenic substrate, fluorescence; in the data active means inhibition above about 11%;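 further: 0% = median of compound wells on plate and 100% = full blocker control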
ADAM17 inh: inhibitors of human ADAM17; P78536; recombinant ADAM17, EDANS/DABCYL FRET peptide cleavage; inhibition, % at 6.95 µM; actives 0.83% (n = 370,000); AID 720648;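 active means inhibition above the mean of compounds lying between control limits plus 3 SD, set per campaign, cut at about 8.5% in these data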;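 further: 0% = DMSO-only wells as the low control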
Target sequence (P78536 215-824 limits assumed): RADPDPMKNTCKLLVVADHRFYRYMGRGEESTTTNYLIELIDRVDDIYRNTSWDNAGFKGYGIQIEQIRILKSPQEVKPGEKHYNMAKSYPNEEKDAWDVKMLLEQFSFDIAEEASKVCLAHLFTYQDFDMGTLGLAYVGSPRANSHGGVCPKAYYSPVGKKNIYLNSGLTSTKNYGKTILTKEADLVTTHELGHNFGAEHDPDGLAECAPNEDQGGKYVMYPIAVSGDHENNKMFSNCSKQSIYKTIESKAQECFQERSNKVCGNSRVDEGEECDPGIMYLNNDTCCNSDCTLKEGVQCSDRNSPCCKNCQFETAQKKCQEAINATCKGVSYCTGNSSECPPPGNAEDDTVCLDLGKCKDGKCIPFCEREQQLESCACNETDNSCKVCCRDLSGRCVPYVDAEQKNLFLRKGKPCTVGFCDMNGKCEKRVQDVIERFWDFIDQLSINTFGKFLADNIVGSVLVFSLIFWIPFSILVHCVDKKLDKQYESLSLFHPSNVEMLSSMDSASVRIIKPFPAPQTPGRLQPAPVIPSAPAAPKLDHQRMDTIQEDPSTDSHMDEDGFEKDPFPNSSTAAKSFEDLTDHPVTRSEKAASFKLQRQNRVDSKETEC
PLCg1 inh: blocks human PLC-gamma1 enzyme activity | P19174 | purified PLC-gamma1, fluorogenic substrate, fluorescence | inhibition, % at 12.2 µM | actives 0.84% (n = 370,000); in the data active means inhibition above about 9.5%
ADAM10 inh: inhibits human ADAM10 | recombinant ADAM10, EDANS/DABCYL FRET peptide cleavage, 3 h | inhibition, % at 7 µM | actives 0.62% (n = 370,000) | AID 720582;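 active means inhibition above a per-campaign cutoff equal to the mean of compounds falling between control-based bounds plus 3 SD, cut at about 20% in these data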;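 further: 0% = DMSO wells while the 100% control is not disclosed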
KLK7 zymogen act: activates the human kallikrein-7 zymogen | P49862 | purified proKLK7, EDANS-DABCYL substrate fluorescence; 100% is mature enzyme control, 0% vehicle | activation, % at 7 µM | actives 0.9% (n = 370,000);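 active means activation above the mean of all tested compounds plus 3 SD, computed per campaign excluding outliers beyond control limits, cut at about 13% in these data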
proKLK7 act conf: proKLK7 activation, confirmation. shares compounds with KLK7 zymogen act. purified proKLK7, EDANS-DABCYL substrate fluorescence; scaled: vehicle 0, mature enzyme 100. activation, % at 7 µM. actives 68% (n = 3,200);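 active means activation, as change over the incubation, above the mean of all tested compounds plus 3 SD, cut at about 13% in these data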
EDANS-DABCYL int: counter-screen for kallikrein-7 activators: EDANS-DABCYL optical interference; shares compounds with KLK7 zymogen act; EDANS-DABCYL substrate fluorescence interference, no enzyme, 4 h; solvent 0%, active enzyme control 100%; activation, % at 7 µM; actives 80% (n = 3,200);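 active means activation above the all-compound mean plus 3 SD, ignoring values outside control-based bounds, cut at about 4.8% in these data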;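 further: value is the 4 h activation minus the activation read at time zero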
K7 EDANS ctr: optically interferes with EDANS-DABCYL fluorescence, kallikrein-7 activator counter-screen | shares compounds with KLK7 zymogen act | EDANS-DABCYL peptide fluorescence interference, no enzyme | EC50, µM | actives 20% (n = 250);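 active means compounds that raise the fluorescence signal in this interference counterscreen, with EC50 at or below 10 µM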;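 further: intact quenched peptide substrate alone read at 355 nm excitation and 520 nm emission; signal is fluorescence gain from T0 to T4 after four hours at room temperature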
* hit, by the source's call; i = inactive; . = not tested or not shown.

SMILES | sPLA2-III inh | PLCb3 inh | ADAM17 inh | PLCg1 inh | ADAM10 inh | KLK7 zymogen act | proKLK7 act conf | EDANS-DABCYL int | others
CCOC(=O)c1nc2nc(-c3cccs3)cc(C(F)(F)F)n2n1 | 4 | -369 | -269 | -342 | i | 62* | 65* | 62*
COC(=O)C1=C(C)N(C)C(=NCc2ccccc2C(F)(F)F)NC1c1ccc(Cl)cc1 (stereo not given) | 7 | 3 | -5 | 9 | -7 | 0 | . | .
CC(C)(C)c1ccc(CN2N=Nc3ccccc3S2(=O)=O)cc1 | -9 | -42 | -2 | -29 | -6 | 21* | 0 | 1
CCOC(=O)c1ccccc1NC1CC(=O)N(c2ccccc2C)C1=O (stereo not given) | -14 | -364 | -465 | -293 | i | 193* | 169* | 161*
CCOc1ccc2[nH]c3c(NCCOC)ncnc3c2c1 | -4 | -394 | -255 | -291 | i | 0 | . | .
O=C(NCCc1c[nH]c2ccccc12)OCc1cn(Cc2cccc(F)c2)nn1 | -61 | -1 | 2 | -1 | -2 | 0 | . | .
c1ccc(C2Nc3ccccc3-c3nc4ccccc4n32)cc1 (stereo not given) | 6 | i | i | i | i | 66* | 3 | 5.4*
CCOC(=O)C1CCN(C(=O)c2cc3c(s2)-c2ccccc2OC3)CC1 | -1 | i | i | i | i | 14* | -91 | -138
CCN(CC)CCCNC(=O)c1cc2c(=O)n(CC)c3ccccc3c2s1 | 3 | -95 | -221 | -65 | i | 12 | . | .
Cc1ccc(NC(=O)CSCC(=O)OCc2cc(=O)oc3cc(O)ccc23)c(C)c1 | -19 | i | i | i | i | 468* | 288* | 306*
Cc1ccc2c(c1)C(CS(=O)(=O)NCc1ccccc1)NC2 (stereo not given) | 7 | -12 | -5 | -9 | -8 | 0 | . | .
CCCc1cc(NCCOCCO)n2c(nc3ccccc32)c1C#N | 1 | i | i | i | i | 45* | 42* | 27* | K7 EDANS ctr=>70
C[C@H](CO)N1C[C@H](C)[C@@H](CN(C)Cc2ccc(-c3ccccc3)cc2)Oc2c(NS(=O)(=O)c3ccccc3)cccc2C1=O | -24 | 3 | 1 | 3 | 8 | 1 | . | .
COc1ccc(CCNCC(O)COc2cccc(C)c2)cc1OC (stereo not given) | -1 | 2 | 1 | -2 | -1 | 0 | . | .
N#Cc1c(N(CCO)CCO)nc(N)c2c(N)nc3c(c12)CC(=O)N3CC1CCCO1 (stereo not given) | 0 | -377 | -72 | -280 | -212 | 30* | 43* | 49*
COC(=O)CS(=O)(=O)c1cccc2cccnc12 | 0 | -2 | -2 | -5 | -9 | 16* | 13* | 13*
COc1cccc(CN2C(=O)c3ccccc3S2(=O)=O)c1 | 6 | -7 | -2 | 3 | -4 | 0 | . | .
O=C(Cc1cc(=O)oc2cc(O)ccc12)N[C@@H](Cc1c[nH]c2ccccc12)C(=O)O | -2 | -324 | -256 | -238 | i | 16* | 91* | 90*
CCCCn1nnnc1C(c1ccccc1)N1CCN(c2ncccn2)CC1 (stereo not given) | 5 | 5 | -3 | 1 | -8 | 0 | . | .
Cc1nc2ccc(S(=O)(=O)NCC(=O)NCc3ccccc3C)cc2s1 | -6 | 0 | 0 | -1 | 0 | 1 | . | .
COC(=O)[C@]1(C#N)CC(=O)N(CC(C)C)[C@@H]1c1ccccc1 | 8 | -3 | -2 | -1 | -6 | -1 | . | .
CC1=CC2=C(C=O)C(=O)C(C)(O)C(O)C2=CO1 (stereo not given) | 0 | -28 | -6 | -14 | -23 | 21* | 29* | 27*
O=c1oc2ccccc2c2c1ccc1ccccc12 | -5 | -83 | -148 | -59 | i | -9 | . | .
COc1ccc2c(c1)CO[C@H]([C@H](O)COC(C)=O)[C@H]2/C=C/c1ccccc1 | -6 | -1 | 2 | 1 | -3 | 1 | . | .
CCOc1ccc(-c2cc(C(=O)O)c3ccccc3n2)cc1 | -5 | i | i | i | i | 33* | 60* | 69*
SMILES | sPLA2-III inh | PLCb3 inh | ADAM17 inh | PLCg1 inh | ADAM10 inh | KLK7 zymogen act | proKLK7 act conf | EDANS-DABCYL int | others
CCOc1ccc(C2C3=C(CCCC3=O)Nc3nc(C(F)(F)F)nn32)cc1OC (stereo not given) | 9 | -3 | -16 | -7 | -47 | 44* | 52* | 58*
COc1ccc(/C=N/NC(=O)c2ccccc2O)cc1Cn1cc([N+](=O)[O-])cn1 | -7 | -34 | -6 | -18 | 1 | 0 | . | .
Cc1ccc(-c2cc(C(=O)O)c3ccccc3n2)s1 | 2 | i | i | i | i | 54* | 63* | 71*
COc1cc(/C=N/NC(=O)c2c(C)nc3ccc(Cl)cn23)cc(OC)c1OC | -2 | -44 | -40 | -40 | -106 | 36* | 19* | 14* | K7 EDANS ctr=i
CCCC(NC(=O)Cc1c(C)c2c(cc(C)c3c(C)coc32)oc1=O)C(=O)O (stereo not given) | 0 | i | -269 | i | i | 26* | -11 | -12
CCOC(=O)[C@]12CCCC=C1N(Cc1ccc(OC)cc1)C(=O)[C@@H]2CC(=O)NCCCOC | 5 | 0 | -7 | 2 | -4 | 0 | . | .
CCCCCCC(=O)NC1CCCCN(Cc2ccccc2C)C1=O (stereo not given) | 11 | 1 | 2 | 7 | 1 | 1 | . | .
O=C(Nc1ccc2c(c1)OCO2)Nc1ccc(Cl)cc1Cl | 5 | 4 | -1 | 2 | 3 | 0 | . | .
Cc1ccc(/C(O)=C2/C(=O)C(=O)N(c3ccccn3)C2c2ccc(F)cc2)cc1 (stereo not given) | -16 | -8 | 0 | -3 | 4 | 2 | . | .
O=C(c1nc2nc(-c3ccccc3)cc(C(F)(F)F)n2n1)N1CCOCC1 | 6 | -5 | -17 | -7 | -103 | 0 | . | .
Cc1cccn2c(=O)c3cc(C(=O)NC4CCCC4)c(=N)n(CC4CCCO4)c3nc12 (stereo not given) | 5 | i | i | i | i | 81* | -30 | -34
CCOC(=O)C1(C)C(=O)CC2c3nc4ccccc4cc3CN2C1=O (stereo not given) | 5 | -101 | -9 | -74 | -62 | 20* | 2 | 2
CCn1c(=O)c2cc(C(=O)NCCN(C)C)sc2c2ccccc21 | -4 | -160 | -349 | -129 | i | 35* | 0 | 6.0*
